Bioassay records (PubChem BioAssay)
Most compounds without a hit are left out; they make up all but 4.6% or so of the library.
D1 potentiator – human D1 dopamine receptor positive modulation. P21728. HEK293 TREx D1 cells, calcium flux, dopamine EC20 potentiation. potentiation, % at 10 µM. 360,000 compounds, 0.036% hits. AID 504651; in the data active means potentiation above about 30%; further: 0% is about no effect
Target sequence (P21728 whole entry, looked up): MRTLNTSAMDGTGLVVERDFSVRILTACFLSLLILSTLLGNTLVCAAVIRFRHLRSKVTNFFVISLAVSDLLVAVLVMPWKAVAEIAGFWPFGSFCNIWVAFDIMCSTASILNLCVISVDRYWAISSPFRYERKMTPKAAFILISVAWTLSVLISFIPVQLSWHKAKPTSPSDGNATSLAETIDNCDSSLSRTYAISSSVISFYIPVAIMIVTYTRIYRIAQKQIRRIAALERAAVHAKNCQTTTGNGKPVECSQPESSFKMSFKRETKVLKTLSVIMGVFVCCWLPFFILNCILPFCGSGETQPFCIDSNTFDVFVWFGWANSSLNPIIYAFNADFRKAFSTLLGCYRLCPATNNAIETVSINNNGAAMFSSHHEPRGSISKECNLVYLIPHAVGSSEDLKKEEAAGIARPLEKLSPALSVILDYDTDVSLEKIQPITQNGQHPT
D1 antag – antagonists of human D1 dopamine receptor; P21728; HEK293 TREx D1 cells, calcium flux, dopamine EC80; hits give low values; activity change, negative = inhibition, % at 10 µM; 360,000 compounds, 3.2% hits; in the data active means activity change below about -30%; further: on the % scale 0 is the no-effect control and ±100 the full control effect
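Allosteric or orthosteric antagonism assessed as attenuation of the calcium response to EC80 dopamine, added 180 s after compound, in induced HEK293 Trex D1 cells loaded with no-wash calcium dye.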
TRHR PAM – TRH receptor (human) allosteric enhancement | 360,000 compounds, 0.66% hits | AID 493056 | TRHR cells, fluo-8 calcium fluorescence, EC20 TRH enhancement | P34981 | enhancement, % at 2 µM; in the data active means enhancement above about 30%; further: 0% is about no effect
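Enhancer read-out: after compound pinning and an initial kinetic agonist-mode read, an EC20 of TRH (10 nM final) was injected and fluo-8 calcium signal (Ex 480/Em 530) followed at 1 s/cycle for 100 cycles in TRHR-expressing cells.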
D1 agonist – activates the human D1 dopamine receptor. P21728. HEK293 T-REx D1 cells, calcium flux, agonist mode. 360,000 compounds, 1% hits. activation, % at 2 µM; further: 0% is about no effect
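Inducible HEK293 T-REx D1 cells, force-coupled to calcium signalling, were plated at 4000 cells/well with tetracycline and held overnight at 30 C. After no-wash calcium dye loading, compound-evoked calcium rise over 180 s flagged agonists.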
TRHR ag – agonists of human TRH receptor; P34981; 360,000 compounds, 0.18% hits; activation, % at 2 µM; AID 493084; TRHR cells, calcium flux fluo-8, FDSS agonist mode; further: 0% is about no effect
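Fluo-8-loaded TRHR cells; 10 s baseline, compound added, kinetic Ca2+ fluorescence read 1/s, agonist mode.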
* hit, by the source's call; · = not tested or not shown. Unless noted, no stated cut-off is given here; in the data, active means activation above about 30%; inactive means the rest.

SMILES | D1 potentiator | D1 antag | TRHR PAM | D1 agonist | TRHR ag
CCOC(=O)c1cnc2ccc(OCC)cc2c1NCc1cccnc1 | -0.3 | -3.0 | 9.7 | 0.5 | -0.9
CCN(CC)S(=O)(=O)c1cccc(NC2=NCCCCC2)c1 | -3.7 | -36.2* | 9.1 | 1.5 | 0.0
N=C1C(c2nc3ccccc3[nH]2)=C(O)CN1C1CCCCC1 | -4.2 | -10.3 | 3.0 | 0.8 | -0.7
CCOc1ccccc1C(=O)NCC(=O)Nc1ccc(-c2ccccc2)cc1 | -2.5 | 5.3 | 5.5 | -0.3 | 0.7
O=S(=O)(Cc1ccccc1Cl)N1CCCC1 | 0.9 | · | -1.6 | 0.4 | -0.4
Nn1c(SCC(=O)Nc2ccc3c(c2)OCCO3)nnc1-c1cccnc1 | -1.1 | -37.4* | -5.3 | 2.2 | 0.2
COc1cccc(CNC(=O)c2ccc(-n3c(C)cc4c3CCC(C)C4)cc2)c1 (stereo unspecified) | -0.9 | -6.6 | 13.4 | -2.1 | -0.4
CCc1cccc(NC(=O)CCc2c(C)nc3c(c2C)c(=O)n(C)c(=O)n3C)c1 | -3.1 | 4.1 | -5.4 | 2.2 | 0.7
Cc1ccccc1NC(=O)CSc1ccc(-c2cccs2)nn1 | -2.4 | 5.0 | 7.6 | 4.3 | 0.3
Cc1noc2nc(C(=O)O)nc(N3CCCCC3)c12 | 0.2 | 4.7 | -5.2 | -2.7 | 0.1
COc1ccc(-c2cn3cccnc3n2)cc1NC(=O)c1cc(C)cc(C)c1 | 2.1 | -87.4* | -4.4 | -0.6 | -0.3
CSc1cccc(CN2CCC(CCC(=O)NC3CC3)CC2)c1 | -4.2 | -49.5* | -1.3 | 2.9 | 0.3
CCOc1ccc(N(CC)S(=O)(=O)N2CCCC(C(=O)NCc3ccccc3OCC)C2)cc1 (stereo unspecified) | -4.7 | -0.8 | -17.0 | 12.7 | 1.0
C=C(C)COc1ccc(-c2[nH]ncc2Oc2cccc(OC)c2)c(O)c1 | -4.5 | -38.6* | 1.7 | 5.3 | 0.2
O=C(Cn1cc(S(=O)(=O)Cc2ccccc2F)c2ccccc21)NCc1ccccc1Cl | 9.3 | -1.1 | 9.4 | 16.7 | 0.4
Cc1cccc(N2CCCn3c2nc2c3c(=O)n(CC(=O)OCc3ccccc3)c(=O)n2C)c1 | -14.2 | -55.1* | -2.3 | 0.9 | -0.3
O=C(Cc1cnn(-c2ccccc2)c1)c1ccc(O)c(O)c1O | -2.4 | -3.9 | -0.7 | 2.6 | 0.3
CC(C)CN(C(=O)CN1CCN(c2cccc(Cl)c2)CC1)c1c(N)n(CC(C)C)c(=O)[nH]c1=O | 7.3 | -7.3 | 0.3 | 1.4 | 0.1
COC(=O)c1sc(S(=O)(=O)N2CCCCC2C)c(C(=O)OC)c1C (stereo unspecified) | -1.2 | -59.2* | 20.3 | 0.8 | -1.4
COc1ccc(C)cc1NC(=O)Cn1nc(N2CCN(c3ccccc3OC)CC2)ccc1=O | -3.4 | -1.4 | -3.0 | 1.1 | -0.1
O=C(O)c1ccccc1C(=O)N1CC=C(c2ccccc2)CC1 | -3.3 | -39.0* | -1.5 | 2.2 | 0.7
COc1ccc(Cl)cc1N/C(N)=N/c1nc(C)cc(C)n1 | -6.0 | -69.5* | -2.1 | 11.8 | 2.5
Cc1occc1C(=O)NNS(=O)(=O)c1ccc(Cl)cc1 | 7.2 | 10.0 | 36.8* | 4.6 | -1.4
Cc1ccc(C)c(NC(=O)C(=O)NCCc2c[nH]c3ccccc23)c1 | -12.4 | 8.3 | 7.8 | 1.7 | -0.1
C/C(=C\C=C(C#N)C#N)c1cc(C#N)c(N)o1 | -8.9 | 21.0 | -5.6 | 62.7* | 10.5
CCOc1ccc2[nH]c(=O)c(CN(CCN3CCOCC3)Cc3nnnn3C(C)(C)CC)cc2c1 | 3.9 | -4.7 | 30.2* | 0.8 | 0.2
CC1CC(C)CN(C(=O)Cn2c(SCC(=O)N3CCc4ccccc4C3)nc3ccccc32)C1 (stereo unspecified) | 6.0 | -65.0* | -14.4 | 0.7 | 0.1
Cc1ccccc1Cc1ccc(Cl)nn1 | -4.6 | -43.7* | -0.8 | 0.9 | 0.1
